# Assay results: PubChem BioAssay (NCI)
# The panel holds about 83,000 compounds, 20% with a hit somewhere; the sample as a whole holds those more often.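 Compound tested at a single concentration for 48 hours in 96-well plates; a percent growth value below 10 was scored as active.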 The source made the active and inactive calls.
# System: NCI-H322M lung
# Assay: NCI-60 one-dose screen, 48 h (100 = growth as untreated, 0 = no growth, -100 = all killed)
# Conditions: 10 µM unless noted
row,Structure (SMILES),growth
1,CCN(CC)CCOc1ccc(/C(=C(\C)Cc2ccc(OC)cc2)c2ccc(OC(=O)NCc3ccccc3)cc2)cc1,80.4% (inactive)
2,C=C1C(=O)O[C@H]2[C@H]1CC/C(COC(=O)NCc1ccc(Cn3c(=O)sn(-c4ccc(I)cc4)c3=O)cc1)=C\CC[C@@]1(C)O[C@@H]21,101% (inactive)
3,O=c1oc2ccccc2cc1-c1nn(-c2ccccc2)cc1-c1nn[nH]n1,100% (inactive)
4,O=c1oc2c(cc1-c1ccccc1)c(=O)[nH]c1ccccc12,104% (inactive)
5,CC1=C(Cl)C(=O)c2cc(C)ccc2C1=O,94.4% (inactive)

# System: HOP-62 NSCLC
# Assay: as above
# Conditions: 10 µM unless noted
row,Structure (SMILES),growth
1,O=c1oc2c(cnc3ccccc32)cc1-c1cccc(Cl)c1,113% (inactive)
2,CCOC(=O)c1c(C)nc2c(c1N)C(=O)C(=O)N2Cc1ccc(OC)cc1,40.1% (inactive)
3,CCNC(=O)N1CCc2c(Br)c3c(c(OC)c2C1Cc1ccc(OC)cc1)OCO3 (centres undefined),36.3% (inactive)
4,COc1cc2c(c(OC)c1OC)CCC(c1cccc(C(=O)Nc3ccc(Br)cc3)c1)O2 (centres undefined),82% (inactive)
5,OC1CSSC1Cn1cnc2c(Nc3ccc(OCc4cccc(F)c4)c(Cl)c3)ncnc21 (centres undefined),-27.2% (active)
6,C=CN(C(=O)N1CCN(c2cc3c(cc2F)c(=O)c(C(=O)O)cn3C2CC2)CC1)c1nc(-c2ccc(Cl)cc2)cs1,69.4% (inactive)
7,C#CCOc1cccc(Nc2ncnc3cc(NC(=O)CCl)ccc23)c1,-61.6% (active)
8,Cc1nc2ccccc2c(/C=C/c2ccc(F)cc2)c1C(=O)/C=C/c1ccccc1,-4.45% (active)
9,COc1cc(/C=C/C(=O)N2CCN(C(=O)c3cc(OC)c(OC)c(OC)c3)CC2)ccc1OCCCOc1cc2c(cc1OC)C(=O)N1CCC[C@H]1C=N2,9.35% (active)
10,O=C(NC1CCC(Br)CC1)C1CCCC(S(=O)(=O)NC2CCCCC2)C1 (centres undefined),13.8% [25 µM] (inactive)
11,COc1cc(/C=C/c2cn[nH]c2-c2ccc(C)cc2)cc(OC)c1OC,33.8% (inactive)
12,COc1ccc(C/C(C)=C(\c2ccc(Cl)cc2)c2ccc(OCCN3CCCC3)cc2)cc1,94.6% (inactive)
13,CN(C)Cc1ccc(NC(=O)c2cncc(C#Cc3cnc(N)c4ncccc34)c2)cc1C(F)(F)F,79.8% (inactive)
14,COC(=O)c1c(C)nc(C)c2c1C(=O)C=C(NCc1ccccc1)C2=O,91.2% (inactive)
15,N#CSc1c[nH]c2ccc(/C=C/C(=O)/C=C(O)/C=C/c3ccc4[nH]cc(SC#N)c4c3)cc12,28.1% (inactive)
16,Cc1ccc(-c2nc(SCC(=O)N3CCN(c4cc5c(cc4F)c(=O)c(C(=O)O)cn5C4CC4)CC3)nc(Cl)c2C#N)cc1,90.4% (inactive)
17,C=C(C)[C@@H]1CC[C@]2(C(=O)N3CCN(C)CC3)CC[C@]3(C)[C@H](CC[C@@H]4[C@@](C)(CCC(=O)O)[C@H](C(=C)C)CC[C@]43C)[C@@H]12,95.5% (inactive)
18,Nc1[nH]nc2nc(-c3ccccc3)n3c4ccccc4nc3c12,95.7% (inactive)
19,CN1CCOCCN(C)Cc2ccc3ccc(cc3c2)CN(C)CCOCCN(C)Cc2ccc3ccc(cc3c2)C1,91.8% (inactive)
20,C=C1C(=O)O[C@H]2[C@H]1CC/C(CNC(=O)Cc1c[nH]c3ccccc13)=C\CC[C@@]1(C)O[C@@H]21,53.8% (inactive)
21,COc1ccc2c(c1)CC[C@@H]1[C@@H]2CC[C@]2(C)c3c(cc(C#N)c4c3sc3ccccc34)C[C@@H]12,99.5% (inactive)
22,O=C(c1c[nH]c2ccccc12)c1n[nH]c(=S)n1-c1ccc([N+](=O)[O-])cc1,87.4% (inactive)
23,Cc1c2cnccc2c(C)c2c1c1cc(CO)ccc1n2C,-48.8% (active)
24,COc1cc(-c2nccc3[nH]c(-c4cccc5[nH]ccc45)nc23)cc(OC)c1OC,12.2% (inactive)
25,Clc1ccc(-c2nc(C(Cl)Cl)nc3cc(-c4ccccc4)nn23)cc1,14.6% (inactive)
26,CN(C)c1ccc([C@@H](C(=O)Nc2cccc([N+](=O)[O-])c2)N(C(=O)c2cc3ccccc3[nH]2)c2cccc([N+](=O)[O-])c2)cc1,88.7% (inactive)
27,O=C(CSc1nnnn1-c1ccccc1)Nc1ccc(Oc2ccccc2)cc1,95.6% (inactive)
28,COc1cc(/C=C/C(=O)c2cccc(-n3cc(-c4ccc(Cl)cc4)[nH]c3=O)c2)ccc1O,130% (inactive)
29,Oc1c(CN2CCC(N3CCOCC3)CC2)cc(Cc2cc(CN3CCC(N4CCOCC4)CC3)c(O)c3ncccc23)c2cccnc12,19.4% (inactive)
